From PMC7819943, “Rice protein-binding microarrays: a tool to detect cis-acting elements near promoter regions in rice” come the findings set out here.

In all, about 35,000 sequences were measured (“fluorescence intensity (a.u.)”: median about 10,000, highest 2% from about 52,000 on). The entries come from a sample that favours the highest values as a whole.

In the assay the target is T1, OsWOX13 (Oryza sativa, UniProt Q5QMM3 1-267).
T1 sequence: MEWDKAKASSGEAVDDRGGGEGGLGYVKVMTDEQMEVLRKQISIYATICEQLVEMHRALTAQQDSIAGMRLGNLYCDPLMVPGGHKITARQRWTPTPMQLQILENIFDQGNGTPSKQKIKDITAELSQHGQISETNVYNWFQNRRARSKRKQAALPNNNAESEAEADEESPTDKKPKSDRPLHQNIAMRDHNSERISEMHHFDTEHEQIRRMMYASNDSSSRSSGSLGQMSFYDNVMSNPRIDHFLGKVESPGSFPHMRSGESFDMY
Nature of the assay: protein-binding microarray (RPBM); PBS, 2% BSA, 51.3 ng/ul salmon testes DNA, 50 uM zinc acetate, 200 nM TF, 25 C, 1 h; high values mean tight binding. Particulars: protein: recombinant; tags: N-terminal polyhistidine and DsRed monomer fusion (pET32a); label: CyDye5-dUTP incorporated in the synthesized complementary strand; 3' TTTTT single-stranded linker to array surface; dsDNA, one strand shown. Put shortly:
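Transcription factors were each fused at the N-terminus to a polyhistidine tag plus DsRed and expressed in E. coli BL21-CodonPlus before Ni–NTA purification. Binding to a double-stranded custom Agilent array was carried out with 200 nM protein at 25 °C for 1 h in PBS, 2% BSA, salmon testes DNA and 50 µM zinc acetate. The binding signal is per-feature fluorescence intensity, in arbitrary units, on an Axon 4000B scanner.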
“TGTGTTAAACTATATAATTTTCTCTAAAACATAATGGTACCGGAGTCACCTAGTGCAG”: the binding signal was 3720 fluorescence intensity (a.u.). In the case of “ATTAAATCAATAATTAAATATATTTTCATAATAAATTTGTCGGAGTCACCTAGTGCAG”, the binding signal is 23400 fluorescence intensity (a.u.). For the sequence “CTCCCAATATAATTATTTTCTATTTTCACAAACTCAGATACGGAGTCACCTAGTGCAG”, the binding signal was 5940 fluorescence intensity (a.u.). On to “TTGATTGGAAAGATTGGAAAGAATTGAATGCGAATTGGTACGGAGTCACCTAGTGCAG”, for which the binding signal was 34500 fluorescence intensity (a.u.). Then “ACAGACATAAATACGATTGATTAAGTAGTAGCCTAGCTAACGGAGTCACCTAGTGCAG”, with 14600 fluorescence intensity (a.u.); and “ATTGTTGCTGCTGCTGGATTGATTAGTGGTTAAGCAGATTCGGAGTCACCTAGTGCAG”, with 5320 fluorescence intensity (a.u.); and “ATATGATAATAATTATTTAAAGAAATAAATTTATTTTGGACGGAGTCACCTAGTGCAG”, with 28700 fluorescence intensity (a.u.).

In the case of “AATCCTCTTAATTATTATTAGCGGTTCGTCCTATGATCTTCGGAGTCACCTAGTGCAG”, the binding signal was 7080 fluorescence intensity (a.u.).

Regarding “TCATGCAGTAATTAATCAGTGACAGTGAACCTTGTTAGTACGGAGTCACCTAGTGCAG”, the binding signal is 17400 fluorescence intensity (a.u.). As for “CCGCGATTACAATTAGCGCCGGATTAACCCTGCAATTAGCCGGAGTCACCTAGTGCAG”, the binding signal is 20500 fluorescence intensity (a.u.). With “TTAAAATTATGTTTGAAAATTTAAATTTTAGACGCGGCTTCGGAGTCACCTAGTGCAG”, the binding signal was 14900 fluorescence intensity (a.u.). Regarding “TAAATTTATAGTCAATTGTAGCATGAGCTCTAATAAACTGCGGAGTCACCTAGTGCAG”, the binding signal is 4880 fluorescence intensity (a.u.). Then “GATGATTGATTGGGTTGGTTGGAACGTGCGATGGAATGATCGGAGTCACCTAGTGCAG”, with 65400 fluorescence intensity (a.u.). As for “TCGTAAATTTAAATCCATAGATTTAAGGAATACTTAGGCTCGGAGTCACCTAGTGCAG”, the binding signal is 25900 fluorescence intensity (a.u.). For the sequence “GGGATTGGTTGAGAAAATAAAACAGATATATAAGTTTATCCGGAGTCACCTAGTGCAG”, the binding signal is 3160 fluorescence intensity (a.u.). For the sequence “CCAACTAATCATGCTTAGTTAGCAATTAAGCCATAAACAACGGAGTCACCTAGTGCAG”, the binding signal was 9180 fluorescence intensity (a.u.).

Take “TGTGTTCTTGATTTGTGTTGTGTTTGTAGATCGTAGTTTGCGGAGTCACCTAGTGCAG”: the binding signal was 10200 fluorescence intensity (a.u.).

As for “TACCCATCTTCCATTGACAGACAATTGGGCCCCACTCCGCCGGAGTCACCTAGTGCAG”, the binding signal is 7450 fluorescence intensity (a.u.). As for “ATTAATTAATTAGTGATCATACATAATTGAGGTGATTTATCGGAGTCACCTAGTGCAG”, the figure is 65000 fluorescence intensity (a.u.); as for “CATCAACATATAATTGATTAAATATTAATTATAACAAACTCGGAGTCACCTAGTGCAG”, 45700 fluorescence intensity (a.u.); as for “TTAATTGGATATATGATGTTGCAAATTTGCCTATTCAGAACGGAGTCACCTAGTGCAG”, 27000 fluorescence intensity (a.u.).

Consider “CCAAATGATTAATTTGGAGGACTTATTTGGACGTTTTGAACGGAGTCACCTAGTGCAG”, for which the binding signal is 42300 fluorescence intensity (a.u.). For the sequence “TCAGTATGTGATTGATTGAAAACTGAAATGGTAGACATACCGGAGTCACCTAGTGCAG”, the binding signal is 53400 fluorescence intensity (a.u.). With “AATCAGCTCTAAATTTAAATTGTGGCTGATAAATACGAGTCGGAGTCACCTAGTGCAG”, the binding signal is 4450 fluorescence intensity (a.u.). With “ATGATTGATTTGGGTAACATACCAAACACCAAACAGTTCACGGAGTCACCTAGTGCAG”, the binding signal was 56600 fluorescence intensity (a.u.). For the sequence “AAGATTTAATTGTTACGAACACAACGGCGTAATCGGATCGCGGAGTCACCTAGTGCAG”, the binding signal was 36000 fluorescence intensity (a.u.). As for “CTAATTACGTCATGATTTGACAATGTGGTGTGGTGCTACACGGAGTCACCTAGTGCAG”, the figure is 37500 fluorescence intensity (a.u.); as for “CAGTTATGTGATTGGACTATAAATACGATATATGTTGTGTCGGAGTCACCTAGTGCAG”, 28700 fluorescence intensity (a.u.). Consider “AACAATTTGATCAAGAGTTGACCGAGATAATCCCACTTGCCGGAGTCACCTAGTGCAG”, for which the binding signal is 4370 fluorescence intensity (a.u.). As for “TGTTGATTGTTGTGTTTAATTGGAGATTGACTATTGAATCCGGAGTCACCTAGTGCAG”, the binding signal is 60200 fluorescence intensity (a.u.). For the sequence “AGTTAATGAAATAATGCCAGCCTGCTGTCTTCTGATTATCCGGAGTCACCTAGTGCAG”, the binding signal was 6010 fluorescence intensity (a.u.). In the case of “TCTCTATAATTAAACATTCCAATTTCGAAAATGTTGTTAGCGGAGTCACCTAGTGCAG”, the binding signal was 8580 fluorescence intensity (a.u.). For the sequence “AATTTTCTTATGATTAGCATTTCTATTGCTATTAGATGATCGGAGTCACCTAGTGCAG”, the binding signal is 8930 fluorescence intensity (a.u.). Then “AAATTACTAATTTACCTATAATTAGTTGGACTCTAGCTCTCGGAGTCACCTAGTGCAG”, with 37600 fluorescence intensity (a.u.); and “ACTTGTGTGATGTTTGGATTGATGCCAAAACTTGCCAAATCGGAGTCACCTAGTGCAG”, with 3930 fluorescence intensity (a.u.); and “GAAATTGATTTATCCAGGGAAACTGTCGTGACAAATTTCGCGGAGTCACCTAGTGCAG”, with 49300 fluorescence intensity (a.u.). On to “TTTGGTTGGATTGGATTGGATTGGATTGGCTGCTTCCCTGCGGAGTCACCTAGTGCAG”, for which the binding signal is 25000 fluorescence intensity (a.u.). Then “ATATAATTAAATGATTAATTAATTAGTACCGTTTTACTTGCGGAGTCACCTAGTGCAG”, with 65500 fluorescence intensity (a.u.).

“GGGTGCTGAAATTGATATACGATCAATTGTTGTCGGTGATCGGAGTCACCTAGTGCAG”: the binding signal was 14000 fluorescence intensity (a.u.).

As for “TAAATTATTTTCTATTTATAAATATGTCGTTTGCCTTATTCGGAGTCACCTAGTGCAG”, the binding signal is 4180 fluorescence intensity (a.u.). As for “TACTAATTTTGAATTTAGAGCTATTAACCAATAAATTGTTCGGAGTCACCTAGTGCAG”, the figure is 12200 fluorescence intensity (a.u.); as for “GGAAAGACAGATTGAAGAAGCTGGGGTTCAAACCCAGGATCGGAGTCACCTAGTGCAG”, 10300 fluorescence intensity (a.u.); as for “CTAATTAATCCGTTATTAGCACATATGTGTTACTGTAGCACGGAGTCACCTAGTGCAG”, 12200 fluorescence intensity (a.u.). “GTTGATTGGGTAAATCATATGATCGTAATGTATTGTGAATCGGAGTCACCTAGTGCAG”: the binding signal is 64600 fluorescence intensity (a.u.). As to “ATAATCCCTTGCGATTTATATTGAATTAATAGTTCTTGTTCGGAGTCACCTAGTGCAG”, the binding signal was 65000 fluorescence intensity (a.u.).

Turning to “TTCTCATTTTATTTAATTTAAAAGTAATTTATTACATGTTCGGAGTCACCTAGTGCAG”, the binding signal is 11600 fluorescence intensity (a.u.).
